An excerpt weighted towards active compounds, which were near 2.7% of everything screened.
Tau fluor counter: counter-screen for tau fibril formation inhibitors; tau K18 P301L Alexa594 fluorescence, heparin fibrillization; actives 0.93% (n = 280,000); Potency, µM (top dose mostly 57.7 µM); also: nearly all actives have a fitted effect of over 55% in size
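Human tau K18 P301L (15 uM unlabeled, 0.24 uM Alexa 594-labeled) in 100 mM sodium acetate pH 7 with 20 uM heparin, 6 hr at 37 C. ThT 30 uM added, 1 hr ambient; Alexa 594 FP and total fluorescence read at 555/632 nm.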
FBPA coupling cs: coupling enzyme interference in Giardia aldolase counter-screen; coupling enzyme system counterscreen, AmpLite Red fluorescence; activity change, negative = inhibition, % at 58.2 µM, hits read low; actives 0.67% (n = 290,000); in the data active = activity change below about -30%
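Activity here indicates interference with the coupling reaction, not aldolase inhibition. Compounds at 57.5 uM final met coupling enzymes for 10 min at RT; substrate and AmpLite Red detection followed, with a 525/598 nm fluorescence read after 20 min.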
Tau FP inhib: tau fibrillization inhibition (FP) | P10636 | K18 P301L tau heparin fibrillization, Alexa594 FP, 6 h | actives 0.39% (n = 280,000) | Potency, µM (highest dose often 57.7 µM), actives largely listed as inhibitors; also: nearly all actives have a fitted effect of over 55% in size
Target sequence (P10636 561-689 P618L limits assumed): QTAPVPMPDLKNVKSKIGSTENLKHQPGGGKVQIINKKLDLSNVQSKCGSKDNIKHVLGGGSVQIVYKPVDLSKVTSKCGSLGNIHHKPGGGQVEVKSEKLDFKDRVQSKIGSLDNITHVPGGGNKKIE
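Heparin (20 uM) drove fibril formation of recombinant tau K18 P301L, 15 uM unlabeled with 0.24 uM Alexa 594 label, for 6 hr at 37 C in 100 mM sodium acetate pH 7. Fluorescence polarization (555/632 nm) read 1 hr after 30 uM ThT.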
Tau ThT inhib: tau fibrillization inhibition (ThT binding); P10636; recombinant tau K18 P301L (four-repeat tau fragment), heparin-induced fibrillization, ThT fluorescence; Potency, µM (series often up to 57.4 µM), hits mostly inhibitors; actives 2.1% (n = 270,000); also: nearly all actives have a fitted effect of over 55% in size
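K18 P301L tau (15 uM + 0.24 uM Alexa 594-tagged), heparin 20 uM, NaOAc pH 7, 6 h 37 C; ThT 30 uM, 1 h RT, ex 450/em 510 nm.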
Of the large screens only hits and unclear results are named; the others gave an inactive call; ! = not active in a repeat; [ ] = another dose, or the depositor's remark. Unless noted, calls follow the shape of the dose curve; as a rule, active = well fitted curve in the direction sought with a large enough effect; inconclusive = small, poorly fitted or top-dose-only effect, or another doubt; inactive = no such curve, though single readings can be large; an effect the other way counts as inactive or inconclusive.

CC(=O)c1nnn(-c2ccc(C)cc2Cl)c1C	none (no result: FBPA coupling cs)
Cc1ccc(/C=C/C(=O)NN2CCN(C)CC2)cc1	none (no result: Tau fluor counter, Tau FP inhib, Tau ThT inhib)
CCCn1c(O)c(CN2CCCCC2)c(C)c(C#N)c1=O	FBPA coupling cs -40, Tau FP inhib inconclusive, Tau ThT inhib inconclusive
Cc1c2cc(O)c(=O)cc-2oc2cc(O)c(O)cc12	Tau fluor counter 10µM[quencher], FBPA coupling cs -54!, Tau FP inhib 10µM, Tau ThT inhib 3.2µM
COc1ccccc1C(=O)Nc1nnc(SCc2cc(=O)n3ccc(C)cc3n2)s1	none (no result: FBPA coupling cs)
C(=C/c1nccc2c1[nH]c1ccccc12)/c1ccc2c(c1)OCO2	Tau fluor counter 7.1µM[quencher], Tau ThT inhib inconclusive
Cc1ccc(NC(=O)Cn2c(=O)ccc3cc(S(=O)(=O)N4CCCC4)ccc32)cc1C	none (no result: FBPA coupling cs)
O=C1C2C3C=CC(C3)C2C(=O)N1/N=C/c1cc(Br)cc([N+](=O)[O-])c1O (stereo not drawn)	Tau ThT inhib 7.9µM
CC(=O)Nc1ccc(N2C(C(C)=O)=NN(c3ccc(Cl)cc3)C2c2sccc2C)cc1 (stereo not drawn)	Tau fluor counter 28µM[quencher], Tau ThT inhib inconclusive
CCc1ccc(S(=O)(=O)c2nnn3c2nc(Nc2ccc(F)cc2)c2cc(Cl)ccc23)cc1	Tau fluor counter inconclusive, Tau FP inhib 14µM (no result: FBPA coupling cs)
COc1ccc(CN2CC(=O)N(c3ccccc3C)C2=S)cc1OC	Tau FP inhib inconclusive
Cc1ccc2nc(-c3ccc(NS(=O)(=O)c4ccc(F)c(F)c4)cc3)sc2c1	Tau fluor counter 10µM[quencher], Tau FP inhib inconclusive, Tau ThT inhib inconclusive
Cc1ccc(-c2ccc(/C=C/C(=O)c3ccccc3)o2)cc1	Tau ThT inhib 13µM
O=C1CC(Nc2ccc(N3CCOCC3)cc2)C(=O)N1c1cccc(C(F)(F)F)c1 (stereo not drawn)	FBPA coupling cs -36, Tau ThT inhib 16µM
COc1cc(CNc2ccc(O)cc2)cc(Br)c1OCc1ccccc1F	Tau fluor counter 13µM[quencher], FBPA coupling cs -57, Tau FP inhib inconclusive, Tau ThT inhib 25µM
COc1cc(/C=C/C(=O)c2ccc(C)c([N+](=O)[O-])c2)cc(OC)c1O	Tau fluor counter inconclusive, Tau ThT inhib 6.3µM
Cc1c(CN2CCCCC2)c(O)n(CCCO)c(=O)c1C#N	FBPA coupling cs -30, Tau FP inhib inconclusive, Tau ThT inhib inconclusive
Cn1c(-c2c(N)n(CCCc3ccccc3)c3nc4ccccc4nc23)nc2ccccc21	none (no result: FBPA coupling cs)
COC(=O)CCC(=O)OC1(C)C(=O)C2=CN(c3ccc(OC)cc3)C(c3ccc(OC)cc3)=CC2=C(Br)C1=O (stereo not drawn)	none
Cc1nc(S/C(=C/c2ccc(-c3cccc(Cl)c3)o2)C(=O)O)n[nH]1	Tau ThT inhib 2.8µM
CCN1C(=O)/C(=C2\SC(=S)N(NC(=O)c3ccccc3O)C2=O)c2ccccc21	Tau fluor counter 20µM[quencher], Tau FP inhib inconclusive, Tau ThT inhib 20µM
O=c1cc(-c2ccc(O)cc2O)oc2ccccc12	none
CCOc1ccc(C(=O)NCCc2sc3nc(-c4ccc(Cl)cc4)nn3c2C)cc1OCC	none (no result: FBPA coupling cs)
CCO/C=C1/C(=O)N(c2ccc(OC)cc2)C(=O)c2ccccc21	none
COc1ccc(N2CC(NC(=O)C(=O)c3c[nH]c4ccccc34)CC2=O)cc1 (stereo not drawn)	none (no result: FBPA coupling cs)
C=C(C)COc1ccc(-c2[nH]ncc2-c2ccc(OC)c(OC)c2)c(O)c1	Tau fluor counter 25µM[quencher]
N#CC1=C(S)N(c2ccccc2)C(c2ccc(-c3ccc(Cl)c(Cl)c3)o2)NC1=O (stereo not drawn)	Tau FP inhib 25µM, Tau ThT inhib 16µM
COc1cc2cc(NC(C)=O)cc(NCc3ccccc3)c2cc1OC	none (no result: Tau fluor counter, Tau FP inhib, Tau ThT inhib)
CN1CCc2c(sc3c2C(=O)NC(c2ccc(-c4ccc(Cl)cc4)o2)N3)C1 (stereo not drawn)	Tau fluor counter inconclusive, Tau FP inhib inconclusive, Tau ThT inhib 3.2µM
Cc1ccc2nc(-c3ccc(NS(=O)(=O)c4ccccc4)cc3)sc2c1	none
O=C(/C=C/c1ccc(Cl)c(Cl)c1)n1cccn1	Tau FP inhib inconclusive, Tau ThT inhib 14µM
Cc1cc(SCC(=O)c2ccc(O)c(O)c2)n2nc(C)c(-c3ccccc3)c2n1	Tau fluor counter 11µM[quencher], Tau ThT inhib inconclusive
C=C(C)[C@H]1CC=C(CO)CC1	none
O=C(Nc1ccc(N2CCN(C(=O)c3ccc(Cl)cc3)CC2)cc1)c1ccc([N+](=O)[O-])o1	Tau fluor counter inconclusive, Tau ThT inhib 13µM
COc1cc(/C=C2/CC/C(=C/c3ccc(O)c(OC)c3)C2=O)ccc1O	Tau FP inhib inconclusive, Tau ThT inhib 0.89µM
Nc1cccc2cnccc12	FBPA coupling cs -38
CCOC(=O)c1cccc(NC(=O)CCc2c(C)nn(-c3ccc(N4CCCC4)nn3)c2C)c1	Tau ThT inhib inconclusive (no result: FBPA coupling cs)
Cn1ncc2c(Nc3ccc(Br)cc3)nc(Nc3ccc(Br)cc3)nc21	Tau fluor counter inconclusive, Tau FP inhib 10µM, Tau ThT inhib inconclusive
CCOC(=O)CC1C(=O)NCCN1C(=O)c1cc2c(=O)n3cccc(C)c3nc2s1 (stereo not drawn)	none
COc1ccc(-c2cn[nH]c2-c2ccc(OCC(=O)NN)cc2O)cc1	none (no result: Tau fluor counter, Tau FP inhib, Tau ThT inhib)
O=C(Nc1cccc(OCc2cc(=O)n3ccccc3n2)c1)Nc1cccc(C(F)(F)F)c1	Tau fluor counter inconclusive, Tau FP inhib inconclusive (no result: FBPA coupling cs)
Oc1ccc2ccccc2c1CNc1cnc2ccccc2c1	Tau fluor counter inconclusive, FBPA coupling cs -46, Tau ThT inhib inconclusive
O=C(/C(=C/O)N=Nc1cccc(C(F)(F)F)c1)c1ccccc1	Tau ThT inhib inconclusive
CC(=O)Nc1ccc(/C=C/c2ccc3c([N+](=O)[O-])cccc3n2)cc1	Tau ThT inhib 1.41µM
Cc1ccc(NC(=O)c2ccc(F)c(S(=O)(=O)NCCc3ccccc3)c2)cc1F	Tau fluor counter 7.1µM[quencher], Tau FP inhib 25µM (no result: FBPA coupling cs)
CCn1c2ccccc2c2cc(NC(=O)CSc3nnc(-c4ccc(OC)c(OC)c4)n3N)ccc21	Tau fluor counter inconclusive, Tau ThT inhib inconclusive
CC(C)N1CCc2c(sc(NC(=O)c3cc4cc([N+](=O)[O-])ccc4s3)c2C(N)=O)C1	Tau fluor counter inconclusive, Tau ThT inhib 4µM
CCCSC1=C(C#N)C(c2cccs2)CC(=O)N1 (stereo not drawn)	none
CCN=c1scc(-c2ccco2)n1/N=C/c1ccc(O)cc1	Tau fluor counter 14µM[quencher], Tau ThT inhib 7.1µM
Oc1ccc2ccccc2c1/C=N/n1cnnc1	Tau ThT inhib inconclusive
Cc1[nH]c2ccccc2c1C(=O)COC(=O)c1ccc([N+](=O)[O-])s1	Tau fluor counter 11.2µM[quencher], Tau ThT inhib 7.08µM
CSc1ccc(C2c3c(oc4ccc(F)cc4c3=O)C(=O)N2c2ccc(C)cn2)cc1 (stereo not drawn)	none (no result: FBPA coupling cs)
Cc1ccc(O)c(NC(=O)c2noc3c2CCCC3)c1	Tau fluor counter inconclusive, Tau ThT inhib inconclusive (no result: FBPA coupling cs)
COCc1cc(O)c(O)c(O)c1-c1c(COC)cc(O)c(O)c1O	Tau fluor counter inconclusive, FBPA coupling cs -48.9, Tau FP inhib 6.31µM, Tau ThT inhib 3.16µM

Compound activity deposited in PubChem BioAssay by National Center for Advancing Translational Sciences (NCATS).
